Records with an inconclusive call do not appear. Active and inactive are the calls of the source. Unless noted, the call rests on the fitted dose curve; in most records, active means well fitted curve in the direction sought with a large enough effect in the repeat runs; inconclusive means weak or mixed curves; inactive means no such curve, though single readings can be large; an effect the other way counts as inactive or inconclusive.
Columns and labels:
[1] = qHTS assay to identify aromatase inhibitors - cell viability counter screen (AID 743084);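 further: cells stimulated with testosterone during compound exposure; nearly all actives have a fitted effect of over 55% in size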
[2] = target: Aryl hydrocarbon receptor (Homo sapiens) (UniProt P35869); assay: qHTS assay to identify small molecule that activate the aryl hydrocarbon receptor (AhR) signaling pathway (AID 743085);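 further: HG2L7.5c1 human HepG2 liver cells with stably integrated DRE-driven firefly reporter; series mostly up to about 70 µM; nearly all actives have a fitted effect of over 15% in size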
How it was run: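 Compounds were tested in HepG2 hepatocellular carcinoma cells harbouring a stably integrated luciferase gene under control of 20 DREs. Increased reporter signal after 24 h treatment at 37C was taken as AhR activation.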

[3] = qHTS assay to identify small molecule that activate the aryl hydrocarbon receptor (AhR) signaling pathway - cell viability counter screen (AID 743086);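 further: HepG2 liver cells carrying the AhR DRE luciferase reporter; series mostly up to about 70 µM; nearly all actives have a fitted effect of over 45% in size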
How it was run: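 HepG2-AhR-luc (HG2L7.5c1) cells, 4000/well, treated 24 h at 37 C with compound; viability measured as CellTiter-Fluor fluorescence after 30 min in the same wells as the luciferase read.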

[4] = target: Peroxisome proliferator-activated receptor gamma (Homo sapiens) (UniProt P37231); assay: qHTS assay to identify small molecule agonists of the peroxisome proliferator-activated receptor gamma (PPARg) signaling pathway (AID 743094; active means well fitted activation curve with a large enough effect in the signal ratio in the repeat runs, not every such curve was filed as active; the % refers to the signal ratio)
How it was run: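 Compounds dissolved in DMSO were added to PPARg UAS-bla HEK293H cells for 17 h at 37C, and reporter expression was quantified by fluorescence intensity after 1 h with LiveBLAzer B/G FRET substrate.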

[5] = target: Peroxisome proliferator-activated receptor gamma (Homo sapiens) (UniProt P37231); assay: qHTS assay to identify small molecule antagonists of the peroxisome proliferator-activated receptor gamma (PPARg) signaling pathway (AID 743191; calls by dose curve; further: series mostly up to about 63 µM; nearly all actives have a fitted effect of over 30% in size)
How it was run: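 GeneBLAzer PPARg UAS-bla HEK293H cells, 5 h post-plating, exposed to compounds 17 h at 37C. LiveBLAzer B/G FRET substrate added for 1 h at room temperature; beta-lactamase reporter read by fluorescence intensity.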

[6] = qHTS assay to identify small molecule antagonists of the peroxisome proliferator-activated receptor gamma (PPARg) signaling pathway - cell viability counter screen (AID 743194); further: nearly all actives have a fitted effect of over 55% in size
How it was run: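 Cytotoxicity counter screen in PPARg-bla HEK293H cells, same wells as reporter assay. Compounds plus 50 nM rosiglitazone (final) for 17 h at 37 C, then viability read by CellTiter-Glo luminescence.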

[7] = qHTS assay for small molecule agonists of the antioxidant response element (ARE) signaling pathway - cell viability counter screen (AID 743203; calls by dose curve; further: nearly all actives have a fitted effect of over 55% in size)
How it was run: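 Following 16 hrs of compound treatment at 37C, HepG2 cells with an ARE-controlled beta-lactamase gene were lysed with CellTiter-Glo. Luminescence was read after 30 min at room temperature.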

[8] = qHTS assay for small molecule activators of the heat shock response signaling pathway - cell viability counter screen (AID 743209); further: nearly all actives have a fitted effect of over 50% in size
How it was run: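 Readout: CellTiter-Glo luminescence, 30 min at room temperature. System: HSE-bla HeLa cells, 1500/well, plated overnight. Treatment: compounds in DMSO, 5 h at 37 C.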

[9] = qHTS assay for small molecule activators of the heat shock response signaling pathway (AID 743210; active means well fitted activation curve with a large enough effect in the signal ratio in the repeat runs, with a control signal flat, not every such curve was filed as active; the % refers to the signal ratio; further: series mostly up to about 63 µM)
How it was run: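 HSE-bla HeLa cells (beta-lactamase reporter under heat shock response elements), plated overnight, then exposed to compounds 5 h at 37 C; LiveBLAzer B/G FRET substrate added, 2.5 h at room temperature, fluorescence intensity read.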

[10] = qHTS assay to identify small molecule agonists of the peroxisome proliferator-activated receptor delta (PPARd) signaling pathway - cell viability counter screen (AID 743211); further: nearly all actives have a fitted effect of over 55% in size
How it was run: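 Counter screen for cytotoxicity run in parallel with the PPARd reporter screen. Beta-lactamase reporter HEK293H cells exposed to compounds 17 h; ATP-based CellTiter-Glo luminescence quantified viability.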

[11] = qHTS assay to identify small molecule antagonists of the peroxisome proliferator-activated receptor delta (PPARd) signaling pathway - cell viability counter screen (AID 743213); further: nearly all actives have a fitted effect of over 50% in size
How it was run: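 HEK293H PPARd UAS-bla cells, 5 h pre-incubation, compound + L165041 300 nM final, 17 h 37 C; B/G FRET substrate 2 h RT; then CellTiter-Glo 30 min RT, luminescence.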

[12] = qHTS assay to identify small molecule antagonists of the farnesoid-X-receptor (FXR) signaling pathway - cell viability counter screen (AID 743221; active means well fitted cell-killing curve with a large enough effect in the repeat runs, not every such curve was filed as active; further: nearly all actives have a fitted effect of over 50% in size)
How it was run: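 Multiplexed counter screen: viability of FXR-bla HEK 293T cells under agonist stimulation by chenodeoxycholic acid (50 uM, final) and test compound for 16 h at 37 C, measured by CellTiter-Glo luminescence in the reporter wells.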

[13] = target: Vitamin D3 receptor (Homo sapiens) (UniProt P11473); assay: qHTS assay to identify small molecule agonists of the vitamin D receptor (VDR) signaling pathway (AID 743222; calls by dose curve)
How it was run: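 In VDR-bla cells, compound-induced beta-lactamase expression is quantified by FRET substrate fluorescence. Treatment lasts 16 h at 37C; substrate develops 2 h at room temperature.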

[14] = target: Vitamin D3 receptor (Homo sapiens) (UniProt P11473); assay: qHTS assay to identify small molecule antagonists of the vitamin D receptor (VDR) signaling pathway (AID 743223; active means well fitted inhibition curve with a large enough effect in the signal ratio in the repeat runs, not every such curve was filed as active; the % refers to the signal ratio)
How it was run: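 Cells carrying a VDR-driven beta-lactamase reporter (VDR-bla) were co-treated with compound and 3 nM final 1alpha,25-dihydroxyvitamin D3 for 16 h at 37C; reporter activity was measured as FRET substrate fluorescence after 2 h at room temperature.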

[15] = qHTS assay for small molecule agonists of the antioxidant response element (ARE) signaling pathway (AID 743202; active means well fitted activation curve with a large enough effect in the signal ratio in the repeat runs, not every such curve was filed as active; the % refers to the signal ratio; further: potency means the concentration at half of the fitted maximal effect)
How it was run: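 ARE-bla HepG2 cells (beta-lactamase reporter under the antioxidant response element), plated 5 hours, then exposed to compounds 16 hours at 37 C. LiveBLAzer B/G FRET substrate added for 2 hours at room temperature; fluorescence intensity read.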

[16] = target: Peroxisome proliferator-activated receptor delta (Homo sapiens) (UniProt Q03181); assay: qHTS assay to identify small molecule agonists of the peroxisome proliferator-activated receptor delta (PPARd) signaling pathway (AID 743212; calls by dose curve)
How it was run: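 GeneBLAzer UAS-bla HEK293H cells carrying a PPARδ construct were exposed to compounds at 37 °C. Beta-lactamase activity was read by FRET fluorescence after 2 h at room temperature with LiveBLAzer B/G substrate.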

[17] = target: Peroxisome proliferator-activated receptor delta (Homo sapiens) (UniProt Q03181); assay: qHTS assay to identify small molecule antagonists of the peroxisome proliferator-activated receptor delta (PPARd) signaling pathway (AID 743215; active means well fitted inhibition curve with a large enough effect in the signal ratio in the repeat runs, not every such curve was filed as active; the % refers to the signal ratio;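 further: cells stimulated with agonist L165041 at 300 nM final during compound exposure; series mostly up to about 62 µM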)
How it was run: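 HEK293H UAS-bla, PPARd; agonist L165041 300 nM final with cpd in DMSO; 37 C 17 h; FRET substrate, RT 2 h; fluorescence intensity.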

[18] = qHTS assay to identify small molecule agonists of the farnesoid-X-receptor (FXR) signaling pathway - cell viability counter screen (AID 743218); further: nearly all actives have a fitted effect of over 45% in size
How it was run: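 Parallel cytotoxicity test: compound-treated (16 h, 37 C) HEK 293T FXR-bla reporter cells were lysed with CellTiter-Glo and luminescence recorded.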

[19] = target: Bile acid receptor (Homo sapiens) (UniProt Q96RI1); assay: qHTS assay to identify small molecule agonists of the farnesoid-X-receptor (FXR) signaling pathway (AID 743220; active means well fitted activation curve with a large enough effect in the signal ratio in the repeat runs, not every such curve was filed as active; the % refers to the signal ratio)
How it was run: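 Beta-lactamase reporter under UAS control in GeneBLAzer FXR HEK 293T cells (5000/well) measured with LiveBLAzer FRET substrate after 2 h at room temperature. Compound exposure lasted 16 h at 37C.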

[20] = target: Bile acid receptor (Homo sapiens) (UniProt Q96RI1); assay: qHTS assay to identify small molecule antagonists of the farnesoid-X-receptor (FXR) signaling pathway (AID 743217; active means well fitted inhibition curve with a large enough effect in the signal ratio in the repeat runs, not every such curve was filed as active; the % refers to the signal ratio)
How it was run: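 GeneBLAzer FXR-UAS-bla HEK 293T, CDCA-stimulated (50 uM final). Compound treatment 16 h, 37 °C. Detection: beta-lactamase cleavage of B/G FRET substrate, fluorescence.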
On the % scale 0 is the no-effect control and ±100 the full control effect.

Sequence of Bile acid receptor (Homo sapiens) (Q96RI1 whole entry, looked up): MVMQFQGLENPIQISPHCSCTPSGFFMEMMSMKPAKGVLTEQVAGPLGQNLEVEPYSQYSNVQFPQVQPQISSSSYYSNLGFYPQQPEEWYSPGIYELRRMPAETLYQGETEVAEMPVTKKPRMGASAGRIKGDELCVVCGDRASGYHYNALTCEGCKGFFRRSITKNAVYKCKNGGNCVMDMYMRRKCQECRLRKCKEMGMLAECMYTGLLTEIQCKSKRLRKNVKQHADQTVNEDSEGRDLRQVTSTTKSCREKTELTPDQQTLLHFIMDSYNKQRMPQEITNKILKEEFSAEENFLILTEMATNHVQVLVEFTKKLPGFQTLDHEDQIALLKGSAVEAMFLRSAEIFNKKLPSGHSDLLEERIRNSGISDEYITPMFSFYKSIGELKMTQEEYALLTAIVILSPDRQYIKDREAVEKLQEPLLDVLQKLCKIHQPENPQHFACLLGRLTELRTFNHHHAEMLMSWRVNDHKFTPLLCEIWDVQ
Sequence of Peroxisome proliferator-activated receptor gamma (Homo sapiens) (P37231 whole entry, looked up): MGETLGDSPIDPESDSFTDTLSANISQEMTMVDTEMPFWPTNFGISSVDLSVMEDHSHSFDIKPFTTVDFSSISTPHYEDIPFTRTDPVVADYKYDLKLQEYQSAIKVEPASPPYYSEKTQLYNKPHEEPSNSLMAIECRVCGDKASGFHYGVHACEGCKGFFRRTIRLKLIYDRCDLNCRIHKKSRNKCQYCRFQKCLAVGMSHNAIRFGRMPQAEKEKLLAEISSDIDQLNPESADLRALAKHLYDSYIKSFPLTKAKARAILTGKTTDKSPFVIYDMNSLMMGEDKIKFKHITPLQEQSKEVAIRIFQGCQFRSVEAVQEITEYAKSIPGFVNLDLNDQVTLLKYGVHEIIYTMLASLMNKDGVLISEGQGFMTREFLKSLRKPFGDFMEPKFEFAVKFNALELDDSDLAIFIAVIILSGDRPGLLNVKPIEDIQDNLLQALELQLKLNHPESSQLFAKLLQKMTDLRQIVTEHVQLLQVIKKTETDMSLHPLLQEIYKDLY
Sequence of Peroxisome proliferator-activated receptor delta (Homo sapiens) (Q03181 whole entry, looked up): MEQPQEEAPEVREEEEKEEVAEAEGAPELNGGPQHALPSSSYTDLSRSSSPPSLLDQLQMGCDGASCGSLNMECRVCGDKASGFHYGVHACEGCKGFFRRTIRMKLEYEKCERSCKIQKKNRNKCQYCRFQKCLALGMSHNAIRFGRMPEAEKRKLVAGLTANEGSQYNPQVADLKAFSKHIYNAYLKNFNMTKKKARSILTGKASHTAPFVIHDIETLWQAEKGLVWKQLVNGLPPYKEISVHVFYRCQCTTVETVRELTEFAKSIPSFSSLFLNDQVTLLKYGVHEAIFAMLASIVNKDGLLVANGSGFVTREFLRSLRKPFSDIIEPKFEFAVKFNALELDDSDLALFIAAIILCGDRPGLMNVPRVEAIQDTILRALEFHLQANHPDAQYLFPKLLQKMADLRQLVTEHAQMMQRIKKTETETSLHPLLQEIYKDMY
Sequence of Vitamin D3 receptor (Homo sapiens) (P11473 whole entry, looked up): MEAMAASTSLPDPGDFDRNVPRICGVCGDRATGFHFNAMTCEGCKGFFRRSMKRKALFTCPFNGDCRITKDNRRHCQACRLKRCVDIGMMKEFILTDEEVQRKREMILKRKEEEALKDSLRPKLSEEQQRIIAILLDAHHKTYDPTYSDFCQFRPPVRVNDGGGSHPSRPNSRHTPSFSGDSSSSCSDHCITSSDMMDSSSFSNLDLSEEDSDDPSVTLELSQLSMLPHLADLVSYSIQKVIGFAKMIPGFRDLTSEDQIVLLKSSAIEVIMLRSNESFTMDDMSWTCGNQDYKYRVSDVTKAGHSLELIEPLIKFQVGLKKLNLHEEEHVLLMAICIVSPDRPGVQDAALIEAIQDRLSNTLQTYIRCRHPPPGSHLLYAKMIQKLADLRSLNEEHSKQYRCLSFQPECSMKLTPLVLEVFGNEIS
Sequence of Aryl hydrocarbon receptor (Homo sapiens) (P35869 whole entry, looked up): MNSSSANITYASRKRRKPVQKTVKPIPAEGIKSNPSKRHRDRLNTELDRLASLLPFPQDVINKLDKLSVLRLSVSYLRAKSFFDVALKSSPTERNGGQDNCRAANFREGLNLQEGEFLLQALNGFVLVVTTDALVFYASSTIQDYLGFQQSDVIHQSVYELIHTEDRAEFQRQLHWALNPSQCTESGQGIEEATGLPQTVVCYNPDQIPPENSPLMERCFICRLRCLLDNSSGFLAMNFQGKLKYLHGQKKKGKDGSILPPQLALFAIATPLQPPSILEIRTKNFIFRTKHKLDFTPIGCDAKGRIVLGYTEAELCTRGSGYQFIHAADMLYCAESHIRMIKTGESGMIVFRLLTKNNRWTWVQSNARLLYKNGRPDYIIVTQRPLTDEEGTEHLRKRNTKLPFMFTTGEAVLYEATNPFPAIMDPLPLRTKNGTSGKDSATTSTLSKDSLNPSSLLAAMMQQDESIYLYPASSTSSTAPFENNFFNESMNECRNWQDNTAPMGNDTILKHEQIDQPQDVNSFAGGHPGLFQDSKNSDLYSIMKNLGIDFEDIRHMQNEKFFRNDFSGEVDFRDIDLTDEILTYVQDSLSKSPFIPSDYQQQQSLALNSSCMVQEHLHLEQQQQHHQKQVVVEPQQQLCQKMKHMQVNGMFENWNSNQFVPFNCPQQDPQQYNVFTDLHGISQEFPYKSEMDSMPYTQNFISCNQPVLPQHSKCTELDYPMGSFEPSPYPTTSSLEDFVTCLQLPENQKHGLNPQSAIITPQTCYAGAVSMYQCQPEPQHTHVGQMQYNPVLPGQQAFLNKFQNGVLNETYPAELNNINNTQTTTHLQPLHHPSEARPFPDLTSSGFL

CC(C)NCC(O)c1cc(O)cc(O)c1 (stereo not drawn)
inactive: Potency [1] | Potency [2] | Potency [3] | Potency [4] | Potency [5] | Potency [6] | Potency [7] | Potency [8] | outcome [9] | Potency [10] | Potency [11] | Potency [12] | outcome [13] | Potency [14]

CCCCCCCCCC(=O)OCC
inactive: Potency [1] | Potency [2] | Potency [3] | Potency [4] | Potency [6] | Potency [15] | Potency [7] | Potency [8] | outcome [9] | Potency [10] | outcome [16] | Potency [11] | outcome [17] | Potency [12] | outcome [13] | Potency [14]

CC(=O)O[C@@H]1C(=O)O[C@@H]2[C@H]1OC(=O)[C@@H]2OC(C)=O
inactive: Potency [1] | Potency [2] | Potency [3] | Potency [4] | Potency [6] | Potency [7] | Potency [8] | outcome [9] | Potency [10] | outcome [16] | Potency [18] | Potency [12]
active: Potency [15] 10.6 µM

NC[C@H]1O[C@H](O[C@H]2[C@H](O)[C@@H](O[C@H]3O[C@H](CO)[C@@H](O)[C@H](N)[C@H]3O)[C@H](N)C[C@@H]2N)[C@H](O)[C@@H](O)[C@@H]1O
inactive: Potency [1] | activation [2] 0.116% [at 8.47 µM] | Potency [3] | Potency [4] | activity change, negative = cytotoxicity [6] -17.2% [at 5.95 µM] | activation [15] 4.43% [at 8.36 µM] | viability change, negative = cytotoxic [7] 7.86% [at 8.36 µM] | activity change, negative = cytotoxicity [8] 5.37% [at 5.95 µM] | activity change, negative = cytotoxicity [10] -7.03% [at 5.95 µM] | viability change, negative = cytotoxic [11] -5.87% [at 6.26 µM] | ratio activity, negative = inhibition [17] 3.27% [at 6.26 µM] | viability change, negative = cytotoxic [18] 5.82% [at 5.95 µM] | activity change, negative = cytotoxicity [12] -10.3% [at 5.95 µM] | activation [13] -7.13% [at 6.01 µM] | activity change, negative = inhibition [14] 5.88% [at 6.95 µM]

C=C(C)C(=O)OCCN(C)C
inactive: Potency [1] | Potency [2] | Potency [3] | Potency [4] | Potency [5] | Potency [6] | Potency [7] | Potency [8] | outcome [9] | Potency [10] | outcome [16] | Potency [11] | outcome [17] | Potency [18] | Potency [12] | outcome [13]

CCCCOCCOCCOCCOCCO
inactive: Potency [1] | Potency [2] | Potency [3] | Potency [4] | Potency [6] | Potency [15] | Potency [7] | Potency [8] | outcome [9] | Potency [10] | outcome [16] | Potency [11] | outcome [17] | Potency [12] | outcome [13]

COC(=O)CSc1cc(N=c2sc(=O)n3n2CCCC3)c(F)cc1Cl
inactive: Potency [1] | Potency [2] | Potency [3] | Potency [4] | Potency [5] | Potency [6] | Potency [7] | Potency [8] | outcome [9] | Potency [10] | outcome [17] | outcome [19] | Potency [12] | outcome [13] | Potency [14]

CCOC(=O)CC(C)C
inactive: Potency [1] | Potency [2] | Potency [3] | Potency [4] | Potency [5] | Potency [15] | Potency [7] | Potency [8] | outcome [9] | Potency [10] | Potency [11] | Potency [18] | Potency [12] | outcome [13]

COc1ccc(OC)c(OC)c1
inactive: Potency [1] | Potency [2] | Potency [3] | Potency [4] | Potency [5] | Potency [6] | Potency [7] | Potency [8] | Potency [11] | outcome [20] | Potency [18] | outcome [19] | Potency [12] | outcome [13] | Potency [14]
